From paper PMC7862700, “An all-to-all approach to the identification of sequence-specific readers for epigenetic DNA modifications on cytosine” come the findings set out here.

What all share (test): DAPPL (digital affinity profiling via proximity ligation, sequencing); 10 mM Tris-HCl pH 7.5, 50 mM NaCl, 1 mM DTT, 4% glycerol, room temperature, 30 min; GST-TFs on glutathione beads, 16-mer random dsDNA library, 0.1% formaldehyde crosslink after washing; high values mean tight binding
One test has as its target T1, FLI1 (Homo sapiens, UniProt Q01543 1-452).
T1 sequence: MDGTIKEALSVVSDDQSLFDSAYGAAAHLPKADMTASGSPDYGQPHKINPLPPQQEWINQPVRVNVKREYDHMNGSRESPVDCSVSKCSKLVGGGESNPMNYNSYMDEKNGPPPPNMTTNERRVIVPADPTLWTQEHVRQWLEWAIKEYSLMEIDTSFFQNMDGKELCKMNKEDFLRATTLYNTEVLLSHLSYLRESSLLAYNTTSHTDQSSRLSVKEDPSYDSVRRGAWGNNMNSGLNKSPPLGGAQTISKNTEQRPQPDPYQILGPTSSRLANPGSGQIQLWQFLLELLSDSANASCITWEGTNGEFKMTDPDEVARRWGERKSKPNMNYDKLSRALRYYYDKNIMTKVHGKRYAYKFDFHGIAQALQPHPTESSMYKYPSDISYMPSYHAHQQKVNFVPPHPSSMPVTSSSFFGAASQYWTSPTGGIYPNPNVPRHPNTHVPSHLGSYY
The settings on record: protein: recombinant; tags: N-terminal GST; dsDNA, one strand shown. Put shortly:
(§1)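 The binding signal reported is, for every hexamer, its read frequency for a factor over its read frequency for the tag-only sample. Reads came from pools of yeast-expressed, GST-fused human transcription factors on glutathione beads, barcoded with DNA and mixed with that sample, which were incubated with 200 nmole of a random double-stranded 16-mer DNA library in Tris/NaCl/DTT/glycerol buffer at room temperature for 30 min. After washing, the pools were crosslinked with 0.1% formaldehyde, proximity-ligated with BsaI/T4 ligase for 1 h at 37 °C, PCR-amplified and sequenced on an Illumina NextSeq500.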

The target of the next test is T2, ELK1 (Homo sapiens, UniProt P19419 1-428).
T2 sequence: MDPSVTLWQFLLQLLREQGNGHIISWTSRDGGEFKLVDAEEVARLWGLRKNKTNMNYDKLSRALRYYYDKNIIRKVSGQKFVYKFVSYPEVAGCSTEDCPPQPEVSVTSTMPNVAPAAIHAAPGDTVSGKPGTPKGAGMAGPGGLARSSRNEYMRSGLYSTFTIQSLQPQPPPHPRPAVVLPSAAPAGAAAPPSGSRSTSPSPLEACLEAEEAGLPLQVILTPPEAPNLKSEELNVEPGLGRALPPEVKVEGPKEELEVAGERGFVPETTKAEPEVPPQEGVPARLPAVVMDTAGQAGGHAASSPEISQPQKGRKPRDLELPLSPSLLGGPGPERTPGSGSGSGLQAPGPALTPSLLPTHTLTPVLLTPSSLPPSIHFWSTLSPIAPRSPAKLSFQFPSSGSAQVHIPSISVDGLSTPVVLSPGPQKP
Particulars: protein: recombinant; tags: N-terminal GST; dsDNA, one strand shown. The procedure, abridged: as §1

Another test has as its target T3, GABPA (Homo sapiens, UniProt Q06546 1-454).
T3 sequence: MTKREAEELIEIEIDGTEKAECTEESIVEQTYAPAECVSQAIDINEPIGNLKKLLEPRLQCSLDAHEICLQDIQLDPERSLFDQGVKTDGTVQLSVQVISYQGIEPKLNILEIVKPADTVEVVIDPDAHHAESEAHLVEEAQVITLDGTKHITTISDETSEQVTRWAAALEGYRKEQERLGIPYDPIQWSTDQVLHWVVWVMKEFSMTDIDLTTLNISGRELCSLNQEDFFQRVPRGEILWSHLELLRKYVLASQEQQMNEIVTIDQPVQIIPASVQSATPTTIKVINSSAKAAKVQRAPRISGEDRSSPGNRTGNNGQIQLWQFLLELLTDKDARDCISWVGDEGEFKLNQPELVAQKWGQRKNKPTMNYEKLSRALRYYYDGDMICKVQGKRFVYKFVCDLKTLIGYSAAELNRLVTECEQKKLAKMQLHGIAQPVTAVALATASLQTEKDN
The settings on record: protein: recombinant; tags: N-terminal GST; dsDNA, one strand shown. Put shortly: as §1

The target of another test is T4, ERG (Homo sapiens, UniProt P11308 1-479).
T4 sequence: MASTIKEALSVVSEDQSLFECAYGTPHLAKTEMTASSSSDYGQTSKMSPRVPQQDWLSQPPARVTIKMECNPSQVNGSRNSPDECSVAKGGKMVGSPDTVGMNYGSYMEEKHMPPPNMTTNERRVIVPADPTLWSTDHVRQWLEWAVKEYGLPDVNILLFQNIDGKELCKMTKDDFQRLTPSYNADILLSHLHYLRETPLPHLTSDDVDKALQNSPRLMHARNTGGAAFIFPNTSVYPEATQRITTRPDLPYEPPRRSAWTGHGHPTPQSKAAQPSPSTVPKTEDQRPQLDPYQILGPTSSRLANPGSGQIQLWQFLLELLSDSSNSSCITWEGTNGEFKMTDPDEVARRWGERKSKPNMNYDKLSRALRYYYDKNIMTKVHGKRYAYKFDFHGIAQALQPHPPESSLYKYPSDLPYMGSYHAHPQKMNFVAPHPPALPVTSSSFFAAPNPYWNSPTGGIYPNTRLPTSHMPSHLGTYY
Particulars: protein: recombinant; tags: N-terminal GST; dsDNA, one strand shown. The procedure, abridged:
as §1

The target of another test is ELF1 (Homo sapiens, UniProt P32519 1-619). The settings on record: protein: recombinant; tags: N-terminal GST; dsDNA, one strand shown. Put shortly: as §1
Another test deals with T5, EHF (Homo sapiens, UniProt Q9NZC4 1-300).
T5 sequence: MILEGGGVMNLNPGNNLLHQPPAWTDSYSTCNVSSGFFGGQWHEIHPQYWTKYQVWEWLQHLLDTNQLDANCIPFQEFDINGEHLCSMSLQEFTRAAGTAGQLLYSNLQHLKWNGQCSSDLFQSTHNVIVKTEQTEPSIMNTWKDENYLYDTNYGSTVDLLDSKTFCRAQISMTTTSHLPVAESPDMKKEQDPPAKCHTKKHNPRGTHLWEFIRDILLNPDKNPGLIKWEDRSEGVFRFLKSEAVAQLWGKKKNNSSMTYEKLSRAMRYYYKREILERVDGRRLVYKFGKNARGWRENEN
Particulars: protein: recombinant; tags: N-terminal GST; dsDNA, one strand shown. Put shortly:
as §1

The next test deals with SPI1 (Homo sapiens, UniProt P17947 1-270). The settings on record: protein: recombinant; tags: N-terminal GST; dsDNA, one strand shown. Put shortly:
as §1

A further test has as its target SPIB (Homo sapiens, UniProt Q01892 1-262). The settings on record: protein: recombinant; tags: N-terminal GST; dsDNA, one strand shown. The procedure, abridged:
as §1

The target in another test is T6, ELK3 (Homo sapiens, UniProt P41970 1-407).
T6 sequence: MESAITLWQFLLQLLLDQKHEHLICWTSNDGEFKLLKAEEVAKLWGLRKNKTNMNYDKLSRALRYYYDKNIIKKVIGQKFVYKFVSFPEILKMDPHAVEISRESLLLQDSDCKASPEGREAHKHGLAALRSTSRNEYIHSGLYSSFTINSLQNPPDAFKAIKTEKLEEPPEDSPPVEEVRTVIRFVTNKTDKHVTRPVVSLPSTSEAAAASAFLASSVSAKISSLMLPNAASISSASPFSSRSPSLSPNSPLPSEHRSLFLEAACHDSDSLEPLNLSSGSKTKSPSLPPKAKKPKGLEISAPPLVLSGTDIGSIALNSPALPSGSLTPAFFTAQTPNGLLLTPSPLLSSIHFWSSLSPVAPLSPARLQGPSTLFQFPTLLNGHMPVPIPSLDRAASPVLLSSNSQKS
Particulars: protein: recombinant; tags: N-terminal GST; dsDNA, one strand shown. The procedure, abridged: as §1

In a further test the target is T7, FEV (Homo sapiens, UniProt Q99581 1-238).
T7 sequence: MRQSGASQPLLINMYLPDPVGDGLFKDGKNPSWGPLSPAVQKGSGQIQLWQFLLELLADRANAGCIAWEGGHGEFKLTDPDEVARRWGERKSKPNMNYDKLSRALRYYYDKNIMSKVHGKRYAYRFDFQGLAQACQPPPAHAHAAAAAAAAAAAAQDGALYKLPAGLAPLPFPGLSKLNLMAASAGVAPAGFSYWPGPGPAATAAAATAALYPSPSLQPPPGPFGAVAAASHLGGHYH
The settings on record: protein: recombinant; tags: N-terminal GST; dsDNA, one strand shown. The procedure, abridged:
as §1

The target in the next test is ETV5 (Homo sapiens, UniProt P41161 1-510). Particulars: protein: recombinant; tags: N-terminal GST; dsDNA, one strand shown. The procedure, abridged:
as §1

The target of another test is HSF1 (Homo sapiens, UniProt Q00613 1-529). The settings on record: protein: recombinant; tags: N-terminal GST; chain copies: 3; dsDNA, one strand shown. The procedure, abridged: as §1
A further test deals with T8, SPIC (Homo sapiens, UniProt Q8N5J4 1-248).
T8 sequence: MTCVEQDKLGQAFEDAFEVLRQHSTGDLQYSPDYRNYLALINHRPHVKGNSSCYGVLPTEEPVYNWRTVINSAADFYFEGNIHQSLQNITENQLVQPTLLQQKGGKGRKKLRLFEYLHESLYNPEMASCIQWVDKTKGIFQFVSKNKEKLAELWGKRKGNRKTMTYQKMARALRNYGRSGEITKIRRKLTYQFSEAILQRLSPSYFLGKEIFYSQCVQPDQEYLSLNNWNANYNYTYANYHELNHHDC
The settings on record: protein: recombinant; tags: N-terminal GST; dsDNA, one strand shown. The procedure, abridged: as §1

In the next test the target is ELF4 (Homo sapiens, UniProt Q99607 1-663). Particulars: protein: recombinant; tags: N-terminal GST; dsDNA, one strand shown. The procedure, abridged:
as §1

The target in another test is T9, ELK4 (Homo sapiens, UniProt P28324-2 1-405).
T9 sequence: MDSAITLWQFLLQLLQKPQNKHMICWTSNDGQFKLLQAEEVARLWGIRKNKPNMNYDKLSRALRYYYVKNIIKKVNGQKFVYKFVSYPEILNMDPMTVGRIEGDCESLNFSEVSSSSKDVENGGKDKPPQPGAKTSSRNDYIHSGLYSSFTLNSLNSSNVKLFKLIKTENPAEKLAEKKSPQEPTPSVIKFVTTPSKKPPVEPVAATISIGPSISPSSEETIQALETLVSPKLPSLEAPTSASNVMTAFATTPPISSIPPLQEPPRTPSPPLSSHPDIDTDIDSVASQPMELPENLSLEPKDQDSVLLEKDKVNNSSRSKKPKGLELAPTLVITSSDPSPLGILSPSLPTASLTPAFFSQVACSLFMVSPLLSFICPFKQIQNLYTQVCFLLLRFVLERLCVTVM
Particulars: protein: recombinant; tags: N-terminal GST; dsDNA, one strand shown. The procedure, abridged:
as §1

In a further test the target is T10, ETV2 (Homo sapiens, UniProt O00321 1-342).
T10 sequence: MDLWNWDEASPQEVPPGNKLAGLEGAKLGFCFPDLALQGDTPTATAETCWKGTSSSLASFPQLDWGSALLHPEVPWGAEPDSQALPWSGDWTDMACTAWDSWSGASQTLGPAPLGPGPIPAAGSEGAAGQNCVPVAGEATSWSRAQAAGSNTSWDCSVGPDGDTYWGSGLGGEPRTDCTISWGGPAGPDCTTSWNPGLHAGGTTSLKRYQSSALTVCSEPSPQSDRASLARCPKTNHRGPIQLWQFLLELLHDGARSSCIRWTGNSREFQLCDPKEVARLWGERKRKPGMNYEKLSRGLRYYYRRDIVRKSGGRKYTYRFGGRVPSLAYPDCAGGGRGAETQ
The settings on record: protein: recombinant; tags: N-terminal GST; dsDNA, one strand shown. Put shortly:
as §1

In the next test the target is T11, ELF3 (Homo sapiens, UniProt P78545 1-371).
T11 sequence: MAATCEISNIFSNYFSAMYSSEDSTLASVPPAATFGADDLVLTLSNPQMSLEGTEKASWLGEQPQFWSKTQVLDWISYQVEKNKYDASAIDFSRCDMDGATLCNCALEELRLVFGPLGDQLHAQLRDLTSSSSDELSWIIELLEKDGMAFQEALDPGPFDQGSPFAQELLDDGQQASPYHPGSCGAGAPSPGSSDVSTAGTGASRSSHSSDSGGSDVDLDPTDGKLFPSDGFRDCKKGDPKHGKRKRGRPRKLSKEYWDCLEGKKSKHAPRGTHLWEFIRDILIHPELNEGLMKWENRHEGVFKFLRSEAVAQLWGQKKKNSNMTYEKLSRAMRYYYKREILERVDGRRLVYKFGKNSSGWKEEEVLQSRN
Particulars: protein: recombinant; tags: N-terminal GST; dsDNA, one strand shown. Put shortly:
as §1

The next test has as its target CRX (Homo sapiens, UniProt O43186 1-299). The settings on record: protein: recombinant; tags: N-terminal GST; dsDNA, one strand shown. Put shortly: as §1
For the next test, the target named is ETV1 (Homo sapiens, UniProt P50549 1-477). Particulars: protein: recombinant; tags: N-terminal GST; dsDNA, one strand shown. The procedure, abridged:
as §1

Chain of ELF1 (P32519 whole entry): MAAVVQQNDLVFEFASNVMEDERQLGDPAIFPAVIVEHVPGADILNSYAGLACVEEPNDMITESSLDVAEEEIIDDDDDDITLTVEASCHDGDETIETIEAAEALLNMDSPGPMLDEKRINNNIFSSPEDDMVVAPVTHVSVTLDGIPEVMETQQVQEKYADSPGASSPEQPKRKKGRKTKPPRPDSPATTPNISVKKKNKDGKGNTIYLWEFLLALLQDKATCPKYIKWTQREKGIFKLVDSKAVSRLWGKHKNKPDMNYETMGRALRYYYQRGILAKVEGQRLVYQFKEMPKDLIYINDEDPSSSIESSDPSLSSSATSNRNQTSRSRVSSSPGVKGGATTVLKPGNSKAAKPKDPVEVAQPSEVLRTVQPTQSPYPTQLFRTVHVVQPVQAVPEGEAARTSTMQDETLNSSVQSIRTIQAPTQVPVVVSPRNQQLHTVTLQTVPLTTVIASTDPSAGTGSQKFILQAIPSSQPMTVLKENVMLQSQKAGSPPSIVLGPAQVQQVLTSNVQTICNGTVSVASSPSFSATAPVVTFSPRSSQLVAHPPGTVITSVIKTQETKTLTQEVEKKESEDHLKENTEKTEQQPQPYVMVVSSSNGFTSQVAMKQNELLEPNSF
Chain of CRX (O43186 whole entry): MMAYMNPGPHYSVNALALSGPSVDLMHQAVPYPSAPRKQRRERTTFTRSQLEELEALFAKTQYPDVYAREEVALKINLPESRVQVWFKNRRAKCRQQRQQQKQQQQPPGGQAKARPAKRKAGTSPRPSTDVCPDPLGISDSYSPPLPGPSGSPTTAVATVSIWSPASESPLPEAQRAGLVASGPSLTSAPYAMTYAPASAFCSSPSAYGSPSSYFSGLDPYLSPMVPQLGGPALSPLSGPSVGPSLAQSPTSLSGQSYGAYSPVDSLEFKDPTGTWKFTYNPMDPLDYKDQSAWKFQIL
Chain of ETV5 (P41161 whole entry): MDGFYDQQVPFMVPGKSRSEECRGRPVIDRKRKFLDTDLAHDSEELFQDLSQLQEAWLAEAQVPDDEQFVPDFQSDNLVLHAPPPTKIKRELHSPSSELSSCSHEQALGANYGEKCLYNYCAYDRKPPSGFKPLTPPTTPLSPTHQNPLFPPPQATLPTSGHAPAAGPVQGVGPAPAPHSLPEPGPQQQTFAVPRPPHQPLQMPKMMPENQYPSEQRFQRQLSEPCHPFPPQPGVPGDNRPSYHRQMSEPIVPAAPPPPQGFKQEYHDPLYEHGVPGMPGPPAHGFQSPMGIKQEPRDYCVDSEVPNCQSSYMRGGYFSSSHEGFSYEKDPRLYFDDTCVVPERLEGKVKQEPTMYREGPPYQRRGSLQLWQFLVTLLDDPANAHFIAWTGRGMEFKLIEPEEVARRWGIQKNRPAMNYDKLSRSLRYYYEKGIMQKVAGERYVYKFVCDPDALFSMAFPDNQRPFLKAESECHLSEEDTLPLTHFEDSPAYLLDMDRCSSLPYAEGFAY
Chain of ETV1 (P50549 whole entry): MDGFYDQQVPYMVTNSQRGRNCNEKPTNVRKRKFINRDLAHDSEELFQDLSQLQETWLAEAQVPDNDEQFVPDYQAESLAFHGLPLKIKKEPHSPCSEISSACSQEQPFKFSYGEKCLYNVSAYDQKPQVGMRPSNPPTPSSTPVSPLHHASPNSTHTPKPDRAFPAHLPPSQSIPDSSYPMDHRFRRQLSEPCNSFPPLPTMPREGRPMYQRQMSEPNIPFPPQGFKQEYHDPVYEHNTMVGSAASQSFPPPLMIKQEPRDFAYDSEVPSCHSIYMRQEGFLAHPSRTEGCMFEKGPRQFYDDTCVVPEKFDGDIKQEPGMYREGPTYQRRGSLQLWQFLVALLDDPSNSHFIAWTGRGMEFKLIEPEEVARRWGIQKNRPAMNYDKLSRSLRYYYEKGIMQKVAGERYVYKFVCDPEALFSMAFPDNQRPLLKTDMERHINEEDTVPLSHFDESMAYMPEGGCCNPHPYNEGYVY
Chain of SPIB (Q01892 whole entry): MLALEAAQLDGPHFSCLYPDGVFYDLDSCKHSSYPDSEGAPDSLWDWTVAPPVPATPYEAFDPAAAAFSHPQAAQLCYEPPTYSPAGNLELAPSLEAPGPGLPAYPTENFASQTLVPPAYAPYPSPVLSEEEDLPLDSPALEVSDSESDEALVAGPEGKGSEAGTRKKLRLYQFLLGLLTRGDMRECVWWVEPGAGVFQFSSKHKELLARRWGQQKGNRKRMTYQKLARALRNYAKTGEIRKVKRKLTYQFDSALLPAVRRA
Chain of ELF4 (Q99607 whole entry): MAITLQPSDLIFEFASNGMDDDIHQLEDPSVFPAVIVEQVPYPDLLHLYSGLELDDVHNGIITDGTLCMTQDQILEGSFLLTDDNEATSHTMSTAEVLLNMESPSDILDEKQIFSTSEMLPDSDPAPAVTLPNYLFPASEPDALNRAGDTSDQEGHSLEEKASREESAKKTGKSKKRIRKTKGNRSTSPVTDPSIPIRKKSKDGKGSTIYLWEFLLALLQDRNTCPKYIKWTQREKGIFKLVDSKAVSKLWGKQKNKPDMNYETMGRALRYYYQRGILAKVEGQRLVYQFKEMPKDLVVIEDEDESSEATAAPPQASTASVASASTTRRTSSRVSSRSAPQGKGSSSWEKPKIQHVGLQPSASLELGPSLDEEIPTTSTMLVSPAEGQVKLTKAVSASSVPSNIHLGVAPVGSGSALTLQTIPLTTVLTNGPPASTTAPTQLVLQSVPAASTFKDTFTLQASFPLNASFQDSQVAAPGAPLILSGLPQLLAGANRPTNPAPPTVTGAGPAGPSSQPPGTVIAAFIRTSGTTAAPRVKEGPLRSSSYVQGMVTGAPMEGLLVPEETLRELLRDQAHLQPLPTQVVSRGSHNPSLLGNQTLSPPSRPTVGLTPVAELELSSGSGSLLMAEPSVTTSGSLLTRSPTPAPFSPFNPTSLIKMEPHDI
Chain of HSF1 (Q00613 whole entry): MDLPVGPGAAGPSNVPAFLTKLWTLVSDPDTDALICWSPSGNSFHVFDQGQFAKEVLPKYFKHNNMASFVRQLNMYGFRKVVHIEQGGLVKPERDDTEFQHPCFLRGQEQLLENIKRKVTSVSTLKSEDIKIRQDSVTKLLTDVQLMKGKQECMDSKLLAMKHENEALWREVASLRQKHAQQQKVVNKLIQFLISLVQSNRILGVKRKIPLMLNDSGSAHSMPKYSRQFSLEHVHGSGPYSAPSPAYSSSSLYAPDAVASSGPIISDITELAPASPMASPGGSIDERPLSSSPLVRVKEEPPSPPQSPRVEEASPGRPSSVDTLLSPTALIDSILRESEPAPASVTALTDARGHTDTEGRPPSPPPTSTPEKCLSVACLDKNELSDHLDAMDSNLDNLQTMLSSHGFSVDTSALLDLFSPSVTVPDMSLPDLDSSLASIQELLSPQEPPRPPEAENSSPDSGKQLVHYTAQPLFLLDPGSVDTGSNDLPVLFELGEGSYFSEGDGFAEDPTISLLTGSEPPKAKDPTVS

Take AATGAA: the binding signal with FLI1 is 1.11 fold enrichment (6-mer frequency, TF over GST control); with ELK1 it was 1.1 fold enrichment (6-mer frequency, TF over GST control); with GABPA, 1.22 fold enrichment (6-mer frequency, TF over GST control); with ERG it was 1.21 fold enrichment (6-mer frequency, TF over GST control); with ELF1 it was 1.15 fold enrichment (6-mer frequency, TF over GST control); with EHF it was 1.18 fold enrichment (6-mer frequency, TF over GST control). The binding signal is 1.24 fold enrichment (6-mer frequency, TF over GST control) with SPI1; 1.2 fold enrichment (6-mer frequency, TF over GST control) in the test with SPIB; 1.26 fold enrichment (6-mer frequency, TF over GST control) with ELK3; 1.11 fold enrichment (6-mer frequency, TF over GST control) in the test with FEV; 1.16 fold enrichment (6-mer frequency, TF over GST control) with ETV5; 1.12 fold enrichment (6-mer frequency, TF over GST control) in the test with HSF1. Also, the binding signal is 1.26 fold enrichment (6-mer frequency, TF over GST control) in the test with SPIC; 1.2 fold enrichment (6-mer frequency, TF over GST control) with ELF4; 1.24 fold enrichment (6-mer frequency, TF over GST control) with ELK4; 1.08 fold enrichment (6-mer frequency, TF over GST control) in the test with ETV2; 1.24 fold enrichment (6-mer frequency, TF over GST control) with ELF3; 1.03 fold enrichment (6-mer frequency, TF over GST control) with CRX. Moreover, the binding signal with ETV1 is 1.17 fold enrichment (6-mer frequency, TF over GST control).
